Laboratory results taken from PubChem BioAssay.
Results filed as inconclusive are left out. Activity calls are given as the source filed them.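 The calls were made as follows, unless noted: active = viability at or under a set limit in both replicates, limit being median viability minus 3 SD (cut at about 48% in these data, passing the limit was not always enough); inconclusive = at or under the limit in just one replicate; inactive = at or above the limit in both replicates.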

Tests used:
[1] = reducers of endogenous Her2 protein level, primary screen, SKBR3 breast tumor cells, AlphaScreen, ATP viability (AID 461;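 active = Her2 level under about 52% in both replicate screens, with viability over 70% of control, limit read from the data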;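 as to Her2 level: lower value means less Her2 protein in the cells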;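 as to viability: percent of carrier control wells set as 100% viability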); conditions: 18-24 h, measured here: SKBR3 viability, ATP luminescence, at 10 µM
[2] = biological target: Receptor tyrosine-protein kinase erbB-2 (Homo sapiens) (UniProt P04626); experiment: as above; conditions: 18-24 h, at 10 µM, stronger effect = lower value
Receptor tyrosine-protein kinase erbB-2 (Homo sapiens), sequence (P04626 whole entry, looked up): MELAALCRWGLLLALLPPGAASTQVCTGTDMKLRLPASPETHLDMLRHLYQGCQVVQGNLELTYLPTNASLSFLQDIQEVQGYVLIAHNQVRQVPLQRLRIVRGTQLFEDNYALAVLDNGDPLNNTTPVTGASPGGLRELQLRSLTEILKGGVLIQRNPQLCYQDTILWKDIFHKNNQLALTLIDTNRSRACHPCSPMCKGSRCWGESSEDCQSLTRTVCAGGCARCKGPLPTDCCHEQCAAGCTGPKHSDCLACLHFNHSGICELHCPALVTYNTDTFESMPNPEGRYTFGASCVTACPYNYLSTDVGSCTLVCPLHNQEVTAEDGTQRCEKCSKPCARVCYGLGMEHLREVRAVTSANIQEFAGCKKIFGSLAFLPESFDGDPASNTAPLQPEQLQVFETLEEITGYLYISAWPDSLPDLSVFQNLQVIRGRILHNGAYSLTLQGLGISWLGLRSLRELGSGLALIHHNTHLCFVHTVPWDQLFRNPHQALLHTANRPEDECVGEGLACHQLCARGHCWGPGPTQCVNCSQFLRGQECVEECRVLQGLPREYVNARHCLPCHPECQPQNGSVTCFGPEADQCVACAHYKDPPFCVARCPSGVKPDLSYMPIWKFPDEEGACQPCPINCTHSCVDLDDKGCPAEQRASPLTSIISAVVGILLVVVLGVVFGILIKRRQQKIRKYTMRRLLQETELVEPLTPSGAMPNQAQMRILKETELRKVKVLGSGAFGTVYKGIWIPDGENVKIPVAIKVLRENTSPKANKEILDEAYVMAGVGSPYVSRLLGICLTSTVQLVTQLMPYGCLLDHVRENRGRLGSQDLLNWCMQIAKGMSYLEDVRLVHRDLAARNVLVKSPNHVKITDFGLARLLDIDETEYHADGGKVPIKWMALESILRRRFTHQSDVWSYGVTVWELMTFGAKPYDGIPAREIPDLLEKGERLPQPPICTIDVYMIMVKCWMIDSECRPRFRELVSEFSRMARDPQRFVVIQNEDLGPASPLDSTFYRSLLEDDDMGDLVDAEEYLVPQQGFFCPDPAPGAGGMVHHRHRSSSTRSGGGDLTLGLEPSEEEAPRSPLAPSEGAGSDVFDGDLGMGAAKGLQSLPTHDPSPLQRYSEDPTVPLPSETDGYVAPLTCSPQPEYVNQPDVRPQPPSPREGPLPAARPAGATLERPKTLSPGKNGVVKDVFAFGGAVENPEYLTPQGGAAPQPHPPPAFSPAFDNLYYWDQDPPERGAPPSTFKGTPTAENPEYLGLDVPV

[3] = SK-BR-3 cell growth inhibitors, pilot screen, 24 h, human (AID 572;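 active = viability at or below 10% of carrier control in both of two separate runs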;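 also: compound exposure lasted between 18 and 24 h rather than exactly 24 h; 100% = carrier-treated control wells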); conditions: SK-BR-3 viability, CellTiter-Glo luminescence, at 10 µM, stronger effect = lower value
[4] = HUVEC growth inhibition – cell-based, human, primary screen (AID 575;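 active = viability at or below 30% in both replicate assays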;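 also: 100% = median of untreated cell wells with 0.1% DMSO on each plate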); conditions: HUVEC proliferation, CellTiter-Glo luminescence, 72 h; at 10 µM; stronger effect = lower value
[5] = growth inhibitors of H69AR lung tumor, primary screen, human, duplicate replicates (AID 580); conditions: H69AR lung tumor cells viability, ATP luminescence, 72 h; at 10 µM; stronger effect = lower value;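 also: 100% = mean luminescence of untreated wells and 0% = no signal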
[6] = reversal of MRP1-mediated doxorubicin resistance, pilot screen, H69AR cells, doxorubicin co-treatment (AID 601;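 active = viability loss from added drug above about 55%, and viability with drug at most 40%, in both replicates, limit read from the data, passing the limit was not always enough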); conditions: CellTiter-Glo, 72 h, at 10 µM; for differential viability (reversal): stronger effect = higher value
[7] = 384-well plate pilot, post-Golgi transport modulator project, inhibition of yeast transport mutant growth (AID 636; in the data active = inhibition above about 31%); conditions: absorbance 615 nm, about 18 h, stronger effect = higher value
[8] = growth suppression of yeast trafficking mutant, preliminary HTS, modulators of trafficking downstream of Golgi apparatus project, 1536-format plate, OD 615 nm (AID 637; in the data active = inhibition above about 30%); conditions: yeast transport mutant growth, absorbance 615 nm, 18 h; stronger effect = higher value
[9] = OD615 S. cerevisiae growth inhibition, permissive medium, pilot counter-assay, permissive growth control for S. cerevisiae lifespan shortening project (AID 705;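 active = growth inhibition above 25% in both replicates, a cutoff set 3 SD above the mean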); conditions: OD615, 24 h, at 10 µM, stronger effect = higher value
[10] = Restrictive medium S. cerevisiae growth inhibition, OD615, pilot screen of yeast lifespan reduction project, restrictive growth control (AID 706;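 active = growth inhibition above a set limit, 3 SD over mean compound inhibition, in both replicates, cut at about 43% in these data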;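 also: modified DeaD lifespan yeast strain shifted to restrictive glucose medium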); conditions: OD615, 48 h, at 10 µM, stronger effect = higher value
[11] = viability gain of MRP-1-high H69AR cells under doxorubicin, pilot screen, MRP-1 activator project, CellTiter-Glo, duplicate (AID 807;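 active = viability increase at or above a cutoff of the median across tested compounds plus 3 SD, cut at about 8.5% in these data, passing the limit was not always enough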;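 also: compound pretreatment 18-22 h then 72 h combined with doxorubicin; 0% = doxorubicin alone and 100% = vehicle without doxorubicin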); conditions: H69AR viability with doxorubicin, CellTiter-Glo luminescence; at 10 µM; stronger effect = higher value
[12] = growth suppression of beta-catenin knockout HCT116, pilot screen, human colon tumor cells (AID 823;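 active = cell viability at or below a set limit in both duplicate runs, the limit being the all-compound median minus 4 SD, cut at about 23% in these data, passing the limit was not always enough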;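 also: 0% = wells killed by 20 µM Hyamine and 100% = untreated DMSO cell wells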); conditions: CellTiter-Glo, 60 h, at 10 µM, stronger effect = lower value
[13] = growth suppression of PTEN-deleted HCT116, pilot screen, cell-based, HCT116 clonal line, CellTiter-Glo (AID 824;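 active = viability at or below 27.92% in each of two runs, the all-compound median minus 4 SD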;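 also: 0% = 20 µM Hyamine control and 100% = vehicle cell control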); conditions: 60 h, at 10 µM, stronger effect = lower value
[14] = inhibitors of the yeast RAM network, pilot screen, dse1pr::URA3 reporter, 5-FOA selection (AID 869;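 active = inhibition over a set limit, the all-compound mean plus 3 SD, in both replicate runs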;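 also: 0% = DMSO wells with no growth and 100% = 10 µM 1-NA-PP1 with full growth; RAM network block rescues cells from 5-FOA so hits raise OD615 growth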); conditions: S. cerevisiae dse1pr::URA3 5-FOA growth, OD615, 2 d; at 10 µM; stronger effect = higher value; strain carries analog-sensitive mutant Cbk1 kinase
[15] = RAM signaling pathway blockade in yeast – S. cerevisiae, Pdr1DBD-CYC8 efflux-inhibited sensitized strain, primary screen (AID 1298;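 active = RAM network inhibition above 8.4% in each of two replicates, 3 SD over the compound average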;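 also: 0% = DMSO untreated cells without growth and 100% = 10 µM 1-NA-PP1 full growth; higher means more yeast growth rescued from 5-FOA killing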); conditions: S. cerevisiae cbk1-as DSE1-URA3 strain, 5-FOA growth OD615, 2 d; at 50 µM; stronger effect = higher value
[16] = H69AR cells + 2 uM doxorubicin, measured here: viability with 2 uM doxorubicin, stronger effect = lower value
[17] = H69AR cells, compound alone cytotoxicity

CCc1cc(=O)n2[nH]c(C)c(-c3ccccc3OC)c2n1
100%: viability [6, 17]
95%: viability [6, 16]
inactive: Her2 level [2] 106% | viability [3] 80.5% | viability [4] 91.3% | viability [5] 100% | differential viability (reversal) ([6]; H69AR cells + 2 uM doxorubicin) 5.22% | inhibition [7] 0.13% | inhibition [8] -6.83% | growth inhibition [9] -1.09% | growth inhibition [10] 0.365% | viability increase [11] -3.04% | viability [12] 98.6% | viability [13] 105% | inhibition [14] 2.31% | RAM network inhibition [15] 1.78%
80.5%: viability [1]

CCOc1ccccc1C(=O)Nc1nnc(CC)s1
97%: viability [6, 17]
88.7%: viability [6, 16]
94.5%: viability [1]
inactive: Her2 level [2] 84% | viability [3] 94.5% | viability [4] 114% | viability [5] 97% | differential viability (reversal) ([6]; H69AR cells + 2 uM doxorubicin) 8.28% | inhibition [7] -1.73% | inhibition [8] 3% | growth inhibition [9] -0.29% | growth inhibition [10] 12.6% | viability increase [11] -2.43% | viability [12] 96.3% | viability [13] 98.3% | inhibition [14] 0.31% | RAM network inhibition [15] 1.61%

Cc1csc(NC(=O)C(Cc2ccccc2)n2cccc2)n1 (stereo not given)
inactive: Her2 level [2] 87% | viability [3] 91.5% | viability [4] 101% | viability [5] 87.6% | differential viability (reversal) ([6]; H69AR cells + 2 uM doxorubicin) 5.21% | inhibition [7] -3.73% | inhibition [8] 6.56% | growth inhibition [9] -13.9% | growth inhibition [10] -8.47% | viability increase [11] -5.96% | viability [12] 73.8% | viability [13] 73.1% | inhibition [14] 1.32% | RAM network inhibition [15] 6.15%
82.4%: viability [6, 16]
87.6%: viability [6, 17]
91.5%: viability [1]

CCCS(=O)(=O)N1CCN(C(=O)c2cccnc2)CC1
97%: viability [1]
inactive: Her2 level [2] 98.5% | viability [3] 97% | viability [4] 93.1% | viability [5] 106% | differential viability (reversal) ([6]; H69AR cells + 2 uM doxorubicin) 5.65% | inhibition [7] -0.26% | inhibition [8] -3.77% | growth inhibition [9] -8.47% | growth inhibition [10] -15.8% | viability increase [11] 1.08% | viability [12] 101% | viability [13] 95.2% | inhibition [14] -0.345% | RAM network inhibition [15] 0.42%
106%: viability [6, 17]
101%: viability [6, 16]

COC(=O)C1(C#N)C(c2ccccc2)C1(C(=O)OC)C(=O)OC (stereo not given)
inactive: Her2 level [2] 90% | viability [3] 117% | viability [4] 105% | viability [5] 102% | differential viability (reversal) ([6]; H69AR cells + 2 uM doxorubicin) 11.3% | inhibition [7] -3.47% | inhibition [8] 0.65% | growth inhibition [9] -6.71% | growth inhibition [10] -6.54% | viability increase [11] -1.92% | viability [12] 77.4% | viability [13] 97.7% | inhibition [14] 1.43% | RAM network inhibition [15] 2.51%
90.8%: viability [6, 16]
117%: viability [1]
102%: viability [6, 17]

O=C(Nc1ccc2c(c1)OCCO2)NC1CCCCC1
85.9%: viability [6, 17]
126%: viability [1]
82.7%: viability [6, 16]
inactive: Her2 level [2] 98.5% | viability [3] 126% | viability [4] 89.5% | viability [5] 85.9% | differential viability (reversal) ([6]; H69AR cells + 2 uM doxorubicin) 3.18% | inhibition [7] -4.27% | inhibition [8] -1.13% | growth inhibition [9] -1.73% | growth inhibition [10] 4.4% | viability increase [11] -0.85% | viability [12] 86.8% | viability [13] 85.5% | inhibition [14] 1.55% | RAM network inhibition [15] -0.57%

O=P(O)(CCc1ccccc1)CN1CCCCC1
inactive: Her2 level [2] 106% | viability [3] 106% | viability [4] 102% | viability [5] 95.5% | differential viability (reversal) ([6]; H69AR cells + 2 uM doxorubicin) 3.43% | inhibition [7] 7.97% | inhibition [8] -1.97% | growth inhibition [9] -2.51% | growth inhibition [10] -11.9% | viability increase [11] -0.92% | viability [12] 102% | viability [13] 98.8% | inhibition [14] 2% | RAM network inhibition [15] 1.24%
106%: viability [1]
92%: viability [6, 16]
95.5%: viability [6, 17]

CCn1cc(C(=O)NCC2CCCO2)c(=O)c2cc(S(=O)(=O)N(C)C3CCCCC3)ccc21 (stereo not given)
68.5%: viability [6, 17]
83.5%: viability [1]
80%: viability [6, 16]
inactive: Her2 level [2] 93.5% | viability [3] 83.5% | viability [4] 69.5% | viability [5] 68.5% | differential viability (reversal) ([6]; H69AR cells + 2 uM doxorubicin) -11.5% | inhibition [7] -1.41% | inhibition [8] 1.5% | growth inhibition [9] -2.38% | growth inhibition [10] -2.37% | viability increase [11] -5.22% | viability [12] 88.9% | viability [13] 87% | inhibition [14] 4.23% | RAM network inhibition [15] -0.83%

Cc1sc2nc(SCC(=O)NCCO)n(C)c(=O)c2c1C
94.7%: viability [6, 16]
inactive: Her2 level [2] 108% | viability [3] 91% | viability [4] 104% | viability [5] 88% | differential viability (reversal) ([6]; H69AR cells + 2 uM doxorubicin) -6.7% | inhibition [7] 0.77% | inhibition [8] -8.33% | growth inhibition [9] -9.24% | growth inhibition [10] -20.8% | viability increase [11] -1.81% | viability [12] 105% | viability [13] 94.6% | inhibition [14] 3.88% | RAM network inhibition [15] 2.59%
91%: viability [1]
88%: viability [6, 17]

CCN(CC)Cc1c(C(=O)OC)nnn1-c1nonc1N
92.1%: viability [6, 16]
inactive: Her2 level [2] 95.5% | viability [3] 87% | viability [4] 99.6% | viability [5] 106% | differential viability (reversal) ([6]; H69AR cells + 2 uM doxorubicin) 13.6% | inhibition [7] -7.4% | inhibition [8] -3.33% | growth inhibition [9] -0.575% | growth inhibition [10] -3.39% | viability increase [11] -2.07% | viability [12] 94.2% | viability [13] 102% | inhibition [14] 0.645% | RAM network inhibition [15] 0.53%
106%: viability [6, 17]
87%: viability [1]
